Source: PubChem BioAssay (NCATS)
Records with an inconclusive call do not appear. Active and inactive are the calls of the source. The call rests on the fitted dose curve; in most records, active means well fitted curve in the direction sought with a large enough effect; inconclusive means small, poorly fitted or top-dose-only effect, or another doubt; inactive means no such curve, though single readings can be large; an effect the other way counts as inactive or inconclusive.

Assays:
HaCat [1] = test: Cytotoxic Profiling of Annotated Libraries Using Quantitative High-Throughput Screening (AID 1296008); details: Five cell lines viability, CellTiter-Glo ATP luminescence, 48-72 h; max response: active compounds read low; further: nearly all actives have a fitted effect of over 60% in size; on max response: on the % scale 0 is the no-effect control and ±100 the full control effect
Summary of the method: (§1)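 Compounds were pin-transferred onto cells and incubated 48 or 72 hr at 37 degree Celsius, 95% humidity. CellTiter-Glo was added, plates sat 10 min at room temperature, then ATP-coupled luminescence was imaged as the viability read-out.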

KB-3-1 = test: as above; details: Five cell lines viability, CellTiter-Glo ATP luminescence, 48-72 h; max response: active compounds read low
Summary of the method: as §1

NIH3T3 [2] = test: as above; details: Five cell lines viability, CellTiter-Glo ATP luminescence, 48-72 h; max response: active compounds read low
Summary of the method: as §1

C33A = test: Primary qHTS to identify gynecologic anti-cancer compounds using libraries of approved drugs and bioactive compounds (AID 1345084); details: Gynecologic cancer cell panel viability, ATPlite luminescence, 48 h; series mostly up to 57.5 µM; further: nearly all actives have a fitted effect of over 55% in size; further: potency means the concentration at half of the fitted maximal effect; on activity change, negative = cytotoxicity: on the % scale 0 is the no-effect control and ±100 the full control effect
Summary of the method: (§2)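 Cells, 1,000 per well, plated 16 h, then exposed 48 h at 37 C to compounds. Viability by ATPlite luminescence after 15 min at room temperature.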

CAOV3 = test: as above; details: Gynecologic cancer cell panel viability, ATPlite luminescence, 48 h; series mostly up to 57.5 µM
Summary of the method: as §2

CASKI = test: as above; details: Gynecologic cancer cell panel viability, ATPlite luminescence, 48 h; series mostly up to 57.5 µM
Summary of the method: as §2

Es-2 = test: as above; details: Gynecologic cancer cell panel viability, ATPlite luminescence, 48 h; series mostly up to 57.5 µM
Summary of the method: as §2

HeLa = test: as above; details: Gynecologic cancer cell panel viability, ATPlite luminescence, 48 h; series mostly up to 57.5 µM
Summary of the method: as §2

Hek293T [3] = test: as above; details: Gynecologic cancer cell panel viability, ATPlite luminescence, 48 h, control line for the selectivity index; series mostly up to 57.5 µM
Summary of the method: as §2

JEG-3 = test: as above; details: Gynecologic cancer cell panel viability, ATPlite luminescence, 48 h; series mostly up to 57.5 µM
Summary of the method: as §2

HACAT [4] = test: qHTS assay to identify novel small-molecules to repurpose for Merkel cell carcinoma treatment (AID 1296009); details: MCC and control cell lines, CellTiter-Glo viability, 72 h; series mostly up to 44.8 µM; further: nearly all actives have a fitted effect of over 60% in size
Summary of the method: (§3)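 qHTS format: cells treated with library compounds in DMSO across 8 (NPC) or 11 (MIPE) concentrations. Readout after 72 hr at 37 degree celsius was CellTiter-Glo luminescence.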

OV90 = test: Primary qHTS to identify gynecologic anti-cancer compounds using libraries of approved drugs and bioactive compounds (AID 1345084); details: Gynecologic cancer cell panel viability, ATPlite luminescence, 48 h; series mostly up to 57.5 µM; further: nearly all actives have a fitted effect of over 55% in size; further: potency means the concentration at half of the fitted maximal effect; on activity change, negative = cytotoxicity: on the % scale 0 is the no-effect control and ±100 the full control effect
Summary of the method: as §2

NIH3T3 [5] = test: qHTS assay to identify novel small-molecules to repurpose for Merkel cell carcinoma treatment (AID 1296009); details: MCC and control cell lines, CellTiter-Glo viability, 72 h; at 44.8 µM (top of the series) unless noted; further: nearly all actives have a fitted effect of over 60% in size
Summary of the method: as §3

HEK293T [6] = test: as above; details: MCC and control cell lines, CellTiter-Glo viability, 72 h; at 44.8 µM (top of the series) unless noted
Summary of the method: as §3

CC(C)CNCc1ccc(-c2ccccc2S(=O)(=O)N2CCCC2)cc1
inactive: max response (HaCat [1]) -12.3% | max response (KB-3-1) -1.28% | max response (NIH3T3 [2]) -1.63% | Potency (C33A) | Potency (CAOV3) | Potency (CASKI) | Potency (Es-2) | Potency (HeLa) | Potency (Hek293T [3]) | Potency (JEG-3)

O=C(O)C1CN(Cc2ccc(-c3nc4cc(Cc5ccccc5F)ccc4s3)c(F)c2)C1
inactive: outcome (HaCat [1]) | max response (KB-3-1) -5.18% | max response (NIH3T3 [2]) 3.31% | outcome (HACAT [4]) inactive [at 9.27 µM] | activity change, negative = cytotoxicity (C33A) 7.49% [at 11.6 µM] | activity change, negative = cytotoxicity (Es-2) 0.907% [at 11.6 µM] | activity change, negative = cytotoxicity (HeLa) 11.8% [at 11.6 µM] | activity change, negative = cytotoxicity (Hek293T [3]) 9.39% [at 11.6 µM] | activity change, negative = cytotoxicity (JEG-3) 9.86% [at 11.6 µM] | activity change, negative = cytotoxicity (OV90) 12.7% [at 11.6 µM]

CC(=O)O[C@@H]1[C@H](O)[C@@H](O[C@@H]2O[C@@H](C)[C@H](O[C@@H]3OC[C@@H](O)[C@H](O[C@@H]4OC[C@@H](O)[C@H](O)[C@H]4O)[C@H]3O)[C@@H](O[C@@H]3O[C@H](CO)[C@@H](O)[C@H](O)[C@H]3O)[C@H]2O)[C@H](OC(=O)[C@]23CCC(C)(C)C[C@H]2C2=CCC4[C@@]5(C)CC[C@H](O[C@@H]6O[C@H](C(=O)O)[C@@H](O)[C@H](O[C@@H]7OC[C@@H](O)[C@H](O)[C@H]7O)[C@H]6O[C@@H]6O[C@H](CO)[C@H](O)[C@H](O)[C@H]6O)[C@@](C)(C=O)C5CC[C@@]4(C)[C@]2(C)CC3)O[C@@H]1C (stereo partly specified)
inactive: max response (HaCat [1]) 0.448% | max response (KB-3-1) -1.2% | outcome (NIH3T3 [2]) | outcome (NIH3T3 [5]) inactive [at 4.96 µM] | activity change, negative = cytotoxicity (C33A) 0.359% [at 6.55 µM] | activity change, negative = cytotoxicity (CAOV3) 19.4% [at 6.55 µM] | activity change, negative = cytotoxicity (CASKI) -13.6% [at 6.55 µM] | activity change, negative = cytotoxicity (Es-2) -2.98% [at 6.55 µM] | activity change, negative = cytotoxicity (HeLa) 2.25% [at 6.55 µM] | activity change, negative = cytotoxicity (Hek293T [3]) -2.1% [at 6.55 µM] | activity change, negative = cytotoxicity (JEG-3) -8.94% [at 6.55 µM]

O=C(Nc1nc2ccccc2n1CCc1ccccc1)c1ccccc1
inactive: outcome (HaCat [1]) | max response (KB-3-1) 5.59% | max response (NIH3T3 [2]) -1.28% | Potency (HACAT [4]) | Potency (CASKI) | Potency (HeLa)

NC1(C(=O)NC(CCO)c2ccc(Cl)cc2)CCN(c2ncnc3[nH]ccc23)CC1 (stereo unspecified)
active: Potency (C33A) 2240 nM
inactive: max response (HaCat [1]) -41.5% | max response (KB-3-1) -13.8% | outcome (NIH3T3 [2]) | outcome (NIH3T3 [5]) | Potency (CAOV3) | Potency (CASKI) | Potency (Es-2) | Potency (HeLa) | Potency (JEG-3)

C[C@@H]1O[C@@H](O[C@H]2[C@H](OC(=O)[C@]34CCC(C)(C)C[C@H]3C3=CCC5[C@@]6(C)C[C@H](O)[C@H](O[C@@H]7O[C@H](CO)[C@@H](O)[C@H](O)[C@H]7O)[C@@](C)(CO)C6[C@H](O)C[C@@]5(C)[C@]3(C)CC4)OC[C@H](O)[C@@H]2O)[C@H](O)[C@H](O)[C@H]1O[C@@H]1OC[C@@H](O)[C@H](O[C@@H]2OC[C@](O)(CO)[C@H]2O)[C@H]1O (stereo partly specified)
inactive: max response (HaCat [1]) -1.17% | max response (KB-3-1) 3.08% | outcome (NIH3T3 [2]) | outcome (NIH3T3 [5]) inactive [at 9.27 µM] | activity change, negative = cytotoxicity (C33A) 7.14% [at 6.55 µM] | activity change, negative = cytotoxicity (CAOV3) 10.8% [at 6.55 µM] | activity change, negative = cytotoxicity (CASKI) 15.5% [at 6.55 µM] | activity change, negative = cytotoxicity (Es-2) 6.38% [at 6.55 µM] | activity change, negative = cytotoxicity (HeLa) 4.34% [at 6.55 µM] | activity change, negative = cytotoxicity (Hek293T [3]) 3.42% [at 6.55 µM] | activity change, negative = cytotoxicity (JEG-3) 3.02% [at 6.55 µM] | activity change, negative = cytotoxicity (OV90) 1.6% [at 6.55 µM]

O=C(C(c1ccccc1)c1ccccc1)N1CCN(CC(O)COc2cccc3ncccc23)CC1 (stereo unspecified)
inactive: max response (HaCat [1]) -24.2% | max response (KB-3-1) -28.1% | max response (NIH3T3 [2]) -26.9% | Potency (C33A) | Potency (CAOV3) | Potency (CASKI) | Potency (Es-2) | Potency (HeLa) | Potency (Hek293T [3]) | Potency (JEG-3)

Cc1cc(O)cc(O[C@@H]2O[C@H](CO)[C@@H](O)[C@H](O)[C@H]2O)c1
inactive: max response (HaCat [1]) -10.5% | max response (KB-3-1) 4.47% | max response (NIH3T3 [2]) -8.17% | Potency (C33A) | Potency (CAOV3) | Potency (CASKI) | Potency (Es-2) | Potency (HeLa) | Potency (Hek293T [3]) | Potency (JEG-3) | Potency (OV90)

CC1CCC23COC(=O)C2=CC(O)CC3C1(C)CCC1=CC(O)OC1=O (stereo unspecified)
inactive: max response (HaCat [1]) -7.3% | outcome (KB-3-1) | max response (NIH3T3 [2]) 0.229% | Potency (C33A) | Potency (CAOV3) | Potency (CASKI) | Potency (Es-2) | Potency (HeLa) | Potency (Hek293T [3]) | Potency (JEG-3) | Potency (OV90)

COC(=O)CC(C)(O)CC(=O)OCc1ccc(O[C@@H]2O[C@H](CO)[C@@H](O)[C@H](O)[C@H]2O)cc1 (stereo partly specified)
inactive: max response (HaCat [1]) 2.19% | max response (KB-3-1) 4.52% | max response (NIH3T3 [2]) -2.06% | outcome (HEK293T [6]) inactive [at 17.4 µM] | Potency (C33A) | Potency (CAOV3) | Potency (CASKI) | Potency (Es-2) | Potency (HeLa) | Potency (Hek293T [3]) | Potency (JEG-3) | Potency (OV90)

N#Cc1ccc(C(=O)N2CCC3(CC2)N=C(N)c2c(F)ccc(F)c2N3)cn1
inactive: max response (HaCat [1]) 2.01% | max response (KB-3-1) -9.49% | max response (NIH3T3 [2]) -5.13% | Potency (C33A) | Potency (CAOV3) | Potency (CASKI) | Potency (Es-2) | Potency (HeLa) | Potency (Hek293T [3]) | Potency (JEG-3) | Potency (OV90)

CC(=O)O[C@@H]1c2c3c(cc(O)c2C(=O)O[C@@H]1C)O[C@@]1(C)[C@@H](O)C[C@H]2C(C)(C)C(=O)C=C[C@]2(C)[C@@H]1C3
inactive: max response (HaCat [1]) 3.68% | outcome (KB-3-1) | max response (NIH3T3 [2]) -3.36% | Potency (C33A) | Potency (CAOV3) | Potency (CASKI) | Potency (Es-2) | Potency (HeLa) | Potency (Hek293T [3]) | Potency (JEG-3) | Potency (OV90)

O=C1NC2CCc3nc4ccccc4c(=O)n3C2=Nc2ccccc21 (stereo unspecified)
inactive: max response (HaCat [1]) 3.54% | outcome (KB-3-1) | max response (NIH3T3 [2]) 4.44% | Potency (C33A) | Potency (CAOV3) | Potency (CASKI) | Potency (Es-2) | Potency (HeLa) | Potency (Hek293T [3]) | Potency (JEG-3) | Potency (OV90)
